Source: PubChem BioAssay (NCATS)
Inconclusive results are not listed. Calls of active or inactive are those of the source. Unless noted, the call rests on the fitted dose curve. Bridge positions count the residues as written; N and C are the ends. Square brackets hold non-standard residues; d marks the D form. Peptide text beside a SMILES is read from it. hArg = N=C(N)NCCCC[C@H](N)C(=O)O; Mpa = O=C(O)CCS

How the values were obtained:
[1] = qHTS for Inhibitors of the Functional Ribonucleoprotein Complex (vRNP) of Lassa (LASV) Arenavirus: LASV Primary Screen - GLuc reporter signal (AID 1347082; calls by dose curve; tested in HEK293 reporter line; further: nearly all actives have a fitted effect of over 60% in size)
[2] = qHTS for Inhibitors of the Functional Ribonucleoprotein Complex (vRNP) of Lassa (LASV) Arenavirus: Viability assay - alamar blue signal for LASV Primary Screen (AID 1347083; calls by dose curve; tested in HEK293 reporter line; further: nearly all actives have a fitted effect of over 80% in size)
[3] = qHTS for Inhibitors of the Functional Ribonucleoprotein Complex (vRNP) of Lymphocytic Choriomeningitis Arenaviruses (LCMV): Viability assay - alamar blue signal for LCMV Primary Screen (AID 1347085; calls by dose curve; tested in HEK293 reporter line; further: nearly all actives have a fitted effect of over 80% in size)
[4] = target: Nucleoprotein (Lymphocytic choriomeningitis virus (strain Armstrong)) (UniProt P09992); assay: qHTS for Inhibitors of the Functional Ribonucleoprotein Complex (vRNP) of Lymphocytic Choriomeningitis Arenaviruses (LCMV): LCMV Primary Screen - GLuc reporter signal (AID 1347086); further: nearly all actives have a fitted effect of over 70% in size
Sequence of Nucleoprotein (Lymphocytic choriomeningitis virus (strain Armstrong)) (P09992 whole entry, looked up): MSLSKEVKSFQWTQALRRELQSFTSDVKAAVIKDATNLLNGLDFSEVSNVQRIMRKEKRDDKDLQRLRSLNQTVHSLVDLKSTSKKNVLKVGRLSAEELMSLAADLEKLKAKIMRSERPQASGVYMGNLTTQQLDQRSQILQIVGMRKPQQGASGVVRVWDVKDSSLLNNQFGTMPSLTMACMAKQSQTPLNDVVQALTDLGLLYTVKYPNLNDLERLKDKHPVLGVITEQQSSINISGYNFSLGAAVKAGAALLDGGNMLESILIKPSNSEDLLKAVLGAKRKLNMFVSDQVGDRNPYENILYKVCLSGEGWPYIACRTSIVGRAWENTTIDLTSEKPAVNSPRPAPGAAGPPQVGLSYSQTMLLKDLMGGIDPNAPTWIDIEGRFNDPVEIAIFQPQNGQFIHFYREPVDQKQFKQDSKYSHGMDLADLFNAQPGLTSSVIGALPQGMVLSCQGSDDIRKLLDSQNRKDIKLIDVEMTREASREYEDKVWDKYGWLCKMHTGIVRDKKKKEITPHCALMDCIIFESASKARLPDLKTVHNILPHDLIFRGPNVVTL

Measured: Potency
Further: series mostly up to about 57 µM.

CSc1ccc2c(c1)C(N1CCN(C)CC1)Cc1ccccc1S2 (stereo not drawn)
inactive: all assays above

N[C@@H](CSCCCO)C(=O)O
inactive: all assays above

O=C(COc1ccc(Cl)cc1)N1CCN(Cc2ccc3c(c2)OCO3)CC1
inactive: all assays above

C/C(=N/NC(=O)c1ccncc1)C(=O)O
inactive: all assays above

NC(=O)[C@@H]1CSSCCC(=O)N[C@@H](CCCCN=C(N)N)C(=O)NCC(=O)N[C@@H](CC(=O)O)C(=O)N[C@@H](Cc2c[nH]c3ccccc23)C(=O)N2CCC[C@H]2C(=O)N1 ([Mpa][hArg]GDWPC-NH2; disulfide 1-7)
inactive: all assays above

Oc1c(I)cc(Cl)c2cccnc12
inactive: all assays above

O=C(O)CN(CCOCCOCCN(CC(=O)O)CC(=O)O)CC(=O)O
inactive: all assays above

CC1(C)OC(=O)Nc2ccc(Br)cc21
inactive: all assays above

O=C(O)c1cn(C2CC2)c2cc(Cl)c(F)cc2c1=O
inactive: all assays above

CN(C)C(=O)Nc1ccc(Cl)c(Cl)c1
inactive: all assays above

OC(CCCN1CCCCC1)(c1ccccc1)c1ccccc1
inactive: all assays above

COc1cc2c(cc1OC)C(C(C(=O)N(CCc1ccc(OC)c(OC)c1OC)CCc1ccc(OC)c(OC)c1OC)c1ccccc1)=NCC2 (stereo not drawn)
inactive: all assays above

Oc1cc(O)c2c(c1)O[C@H](c1ccc(O)c(O)c1)[C@H](O)C2
inactive: all assays above

Cc1ccc(O)c(-n2nc3ccccc3n2)c1
inactive: all assays above

COc1ccc2[nH]c(S(=O)Cc3ncc(C)c(OC)c3C)nc2n1 (stereo not drawn)
inactive: all assays above

C[C@H](N)C(=O)N[C@@H](C)C(=O)NC1[C@H]2CN(c3nc4c(cc3F)c(=O)c(C(=O)O)cn4-c3ccc(F)cc3F)C[C@@H]12 (stereo partly drawn)
inactive: all assays above

C=C1C[C@H]2[C@@H]3C=C(C)C4=CC(=O)CC[C@]4(C)[C@H]3CC[C@]2(C)[C@@]1(OC(C)=O)C(C)=O
inactive: all assays above

COc1ccc2cc1Oc1ccc(cc1)C[C@H]1c3c(cc4c(c3Oc3cc5c(cc3OC)CCN(C)[C@@H]5C2)OCO4)CCN1C
inactive: all assays above

NC(=O)CC[C@@H](N)C(=O)O
inactive: all assays above

O=C(CCCCC(=O)Nc1c(I)cc(I)c(C(=O)O)c1I)Nc1c(I)cc(I)c(C(=O)O)c1I
inactive: all assays above

OCCN1CCN(CCCN2c3ccccc3C=Cc3ccccc32)CC1
inactive: all assays above

Clc1ccc(C(Cn2ccnc2)OCc2ccsc2Cl)c(Cl)c1 (stereo not drawn)
inactive: all assays above

Nc1ccc(C(=O)N2CC3CC(CN(Cc4ccccc4)C3)C2)cc1
inactive: all assays above

CN1C(=O)CC(c2ccccc2)C1=O (stereo not drawn)
inactive: all assays above

NS(=O)(=O)c1ccc(N2CCCCS2(=O)=O)cc1
inactive: all assays above

CC(=O)Nc1ccc(OCCOCCOc2ccc(NC(C)=O)cc2)cc1
inactive: all assays above

Nc1ccncc1N
inactive: all assays above

CSc1ccc(/C=C2/C(C)=C(CC(=O)O)c3cc(F)ccc32)cc1
inactive: all assays above

CNC1CCCN(c2c(F)cc3c(=O)c(C(=O)O)cn(C4CC4)c3c2OC)C1 (stereo not drawn)
inactive: all assays above

Cc1cccc(OCC(O)CNC(C)(C)C)c1C (stereo not drawn)
inactive: all assays above

CCC(=O)c1ccc2c(c1)N(CCCN(C)C)c1ccccc1S2
inactive: all assays above

O=C(Oc1cccc2cccnc12)c1ccccc1
inactive: all assays above

CC(=O)Oc1c(C)c(C)c2c(c1C)CC[C@@](C)(CCC[C@H](C)CCC[C@H](C)CCCC(C)C)O2
inactive: all assays above

C[C@]12CCC(=O)C=C1[C@@H]1C[C@@H]1[C@H]1[C@@H]3[C@@H]4C[C@@H]4[C@@]4(CCC(=O)O4)[C@@]3(C)CC[C@@H]12
inactive: all assays above

Oc1ccc(/C=C/c2cc(O)cc(O)c2)cc1
inactive: all assays above

CCOCCn1c(N2CCCN(C)CC2)nc2ccccc21
inactive: all assays above

Cl/C(=C\n1cncn1)c1ccc(Cl)cc1Cl
inactive: all assays above

CC1(C)CO[C@@H](CC(=O)O)CN1
inactive: all assays above

C[C@H](N)[C@H](O)c1cccc(O)c1
inactive: all assays above

CN1CCN(c2c(F)cc3c(=O)c(C(=O)O)cn(CCF)c3c2F)CC1
inactive: all assays above

OC[C@H]1O[C@@H](OCCc2ccc(O)cc2)[C@H](O)[C@@H](O)[C@H]1O
inactive: all assays above

CC(C)OC(=O)c1cc2c(OCC(O)CNC(C)(C)C)cccc2[nH]1 (stereo not drawn)
inactive: all assays above

CCN(CC)CC(=O)OCC(=O)[C@@]1(O)CC[C@H]2[C@@H]3CCC4=CC(=O)CC[C@]4(C)[C@H]3[C@@H](O)C[C@@]21C
inactive: all assays above

CC(C)C(=O)Nc1cccc(C2CN3CCSC3=N2)c1 (stereo not drawn)
inactive: all assays above

CCCCCCCCCCOCC(O)CN (stereo not drawn)
inactive: all assays above

CCOc1ccc2nc(S(N)(=O)=O)sc2c1
inactive: all assays above

COc1nc(C)nc(Cl)c1NC1=NCCN1
inactive: all assays above

CCC(C)(C)c1ccc(CC(C)CN2C[C@@H](C)O[C@@H](C)C2)cc1 (stereo partly drawn)
inactive: all assays above

COc1ccc2nc(NC(=O)Nc3ccccc3)sc2c1
inactive: all assays above

C#CCN(C)CCCOc1ccc(Cl)cc1Cl
inactive: all assays above

Cc1ccc(/C=N/n2c(-c3ccccc3)csc2=S)cc1
inactive: all assays above

CN1[C@@H]2CC[C@H]1CC(NC(=O)n1c(=O)[nH]c3ccccc31)C2 (stereo partly drawn)
inactive: all assays above

C[C@@H]1CCN(C(=O)[C@H](CCCN=C(N)N)NS(=O)(=O)c2cccc3c2NC[C@H](C)C3)[C@@H](C(=O)O)C1
inactive: all assays above

CC(=O)O[C@H]1CC[C@@]2(C)C(=CC[C@@H]3[C@@H]2CC[C@]2(C)C(C(C)=O)=CC[C@@H]32)C1
inactive: all assays above

O=C(OCC(COC(=O)c1cccnc1)(COC(=O)c1cccnc1)COC(=O)c1cccnc1)c1cccnc1
inactive: all assays above

CCCOc1ccc(C(=O)OCCN(CC)CC)cc1N
inactive: all assays above

COc1ccc(CN(CCN(C)C)c2ncccn2)cc1
inactive: all assays above

CO[C@]1(NC(=O)CSC(F)F)C(=O)N2C(C(=O)O)=C(CSc3nnnn3CCO)CO[C@H]21
inactive: all assays above

C#Cc1ccc(-c2ccccc2F)cc1
inactive: all assays above

CC1=CC(=O)c2ccccc2C1=O
inactive: all assays above

CCCCc1cc2ccccc2c(OCCN(C)C)n1
inactive: all assays above

CC(C)N=C(N)/N=C(\N)Nc1ccc(Cl)cc1
inactive: all assays above

CCCCCC(=O)O[C@]1(C(C)=O)CC[C@H]2[C@@H]3CCC4=CC(=O)CC[C@]4(C)[C@H]3CC[C@@]21C
inactive: all assays above

CN1CCOC(c2ccccc2)c2ccccc2C1 (stereo not drawn)
inactive: all assays above

CC(=O)CCC(=O)O
inactive: all assays above

C[C@@H]1C[C@H]2[C@@H]3C[C@H](F)C4=CC(=O)C(Cl)=C[C@]4(C)[C@@]3(F)[C@@H](O)C[C@]2(C)[C@@]1(O)C(=O)CO
inactive: all assays above

CC(C)NCC(O)c1ccc2ccccc2c1 (stereo not drawn)
inactive: all assays above

CCCc1cc(C(N)=S)ccn1
inactive: all assays above

CCN(CCCCOC(=O)c1ccc(OC)c(OC)c1)C(C)Cc1ccc(OC)cc1 (stereo not drawn)
inactive: all assays above

Cc1cccc(Nc2cc(Cl)nc(SCC(=O)O)n2)c1C
inactive: all assays above

CN(C)CCC(c1ccccc1)c1ccccn1 (stereo not drawn)
inactive: all assays above

O=S1(=O)OC(c2ccc(O)cc2)(c2ccc(O)cc2)c2ccccc21
inactive: all assays above
